High-throughput results as filed in PubChem BioAssay.
Cav3 T inh: Cav3.2 calcium influx blockers – cell-based, Fluo-4 calcium fluorescence, FDSS, MLSMR library, primary screen; Cav3.2-expressing cells; stronger effect = lower value; AID 449739, 2010; hit rate 4% among 100,000; B-score at 10 µM; Voltage-dependent T-type calcium channel subunit alpha-1H (Homo sapiens), O95180;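 active = single-dose well whose peak fluorescence ratio is a statistical outlier from its plate by either plate-standardised score or position-corrected B-score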
CYP2C9 act: human CYP2C9 activators, primary screen, biochemical, luminescence. Cytochrome P450 2C9 (Homo sapiens), P11712. recombinant CYP2C9, luciferin-H conversion; stronger effect = higher value; factor 1 = untreated enzyme, 0 = blocked. activation factor at 5 µM. hit rate 1.4% among 96,000;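 active = activation factor of 2 or more for CYP2C9 at a 5 µM dose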;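 also: 0 = sulfaphenazole-blocked wells and 1 = vehicle-only wells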
CYP2C19 act: human CYP2C19 activators, primary screen, biochemical, luminescence; AID 1025, 2008; 96,000 tested, under 10 active; Cytochrome P450 2C19 (Homo sapiens), P33261; recombinant CYP2C19, luciferin-H EGE luminescence; stronger effect = higher value; 0 = fully inhibited enzyme, 1 = untreated enzyme; activation factor at 5 µM;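 active = activation factor of at least 2 at 5 µM in the primary screen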;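 also: 0 = wells with 2.5 mM tranylcypromine and 1 = vehicle-only wells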
CYP2C9 inh: blockers of cytochrome P450 2C9 activity – biochemical, luminescence, ADME assay, primary screen; inhibition, % at 5 µM; CYP2C9 Supersomes, luciferin-H conversion; AID 777, 2007; hit rate 20% among 96,000;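 active = blocking of liver enzyme CYP2C9 beyond about 50% at 5 µM, limit read from the data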
CYP2C19 inhib: blockers of cytochrome P450 2C19 activity – biochemical, luminescence, ADME assay, primary screen; P33261; CYP2C19 Supersomes, luciferin-H EGE luminescence, 30 min; inhibition, % at 5 µM; hit rate 21% among 96,000; AID 778, 2007;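 active = CYP2C19 inhibition above a set limit at 5 µM in the primary screen, cut at about 50% in these data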;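 also: plate controls were negative control wells for no effect and 2.5 mM tranylcypromine positive control for full effect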
* marks the source's active call; other numbers are inactive results; · = no result shown. The list is not random: actives were taken first. Their share in the collection is about 27%.

SMILES | Cav3 T inh | CYP2C9 act | CYP2C19 act | CYP2C9 inh | CYP2C19 inhib
Cc1ccc(-c2nn3c(C)nnc3c3ccccc23)cc1S(=O)(=O)N(C)CCO | 2.4 | 0.1 | 1 | 86* | 3
O=C1CC(C(=O)Nc2nccs2)C(c2ccccc2)O1 (stereo unspecified) | 0.045 | 0.4 | 0.1 | 60* | 87*
CCCN(CCC)C(=O)C1CCN(c2cc(C)nc3c(-c4ccc(OC)c(OC)c4)c(C)nn23)CC1 | -1.4 | 0.5 | 0.5 | 51* | 48
COc1ccc(C(=O)Nn2c(SCc3ccc([N+](=O)[O-])cc3)nc3ccccc3c2=O)cc1 | -2.9 | 0.2 | 0.7 | 84* | 34
O=C(Nc1ccc(F)cc1)c1cc(S(=O)(=O)Nc2ccc(F)cc2)cs1 | -5.8* | 0.1 | 0.2 | 90* | 77*
c1ccc2c(c1)oc1c(Nc3ccc4c(c3)OCO4)ncnc12 | 0.95 | 0.6 | 0.5 | 45 | 54*
COc1ccc(-n2nnnc2SCC(=O)NCCc2ccc(OC)c(OC)c2)cc1 | -2.8 | 0.6 | 0.8 | 40 | 16
Cc1sc2nc(C(C)Nc3ccccc3N3CCOCC3)[nH]c(=O)c2c1C (stereo unspecified) | -2.4 | 0.5 | 0.7 | 54* | 35
Cc1cccc(NC(=O)c2cc(Cl)nc3ccccc23)c1 | · | 1 | 0.6 | 5 | 41
Nc1c(Cl)cc(Cl)cc1C(=O)OCC(=O)NC1CC1 | -2.6 | 2.1* | 0.6 | -113 | 41
CC(C)(C)c1ccc(C(=O)N2CCC(C(=O)NCc3ccco3)CC2)cc1 | -1.6 | · | · | · | ·
c1ccc(-c2nnn(C34CC5CC(CC(C5)C3)C4)n2)cc1 | -0.022 | 0.8 | 1 | 20 | 2
O=C(O)C(Cc1ccccc1)N1Cc2ccccc2C1=O (stereo unspecified) | 0.32 | 0.8 | 1 | 17 | -4
COc1ccccc1N1CCN(C(=O)c2c(-c3ccccc3Cl)noc2C)CC1 | 0.46 | 0.3 | 0.1 | 65* | 94*
CCn1cc([N+](=O)[O-])c(C(=O)Nc2ccc(Br)cn2)n1 | -0.4 | 0.7 | 0.2 | 28 | 82*
Cc1cc(NC(=O)CSc2nc(-c3ccccc3)c(C#N)c(=O)[nH]2)no1 | 0.2 | 0.3 | 0.9 | 70* | 8
CC1(c2cccs2)CC(c2cccs2)=C(C#N)C(=O)N1 (stereo unspecified) | 0.6 | 1.6 | 0.2 | -57 | 79*
Cc1ccc(-n2nc(C)c3c2OC(N)=C(C#N)C3c2ccoc2)cc1 (stereo unspecified) | -0.0084 | 0.4 | 0.7 | 64* | 26
Cc1cccc(C)c1NC(=O)c1c(-c2ccccc2)noc1C | 2.3 | 0.9 | 0.6 | 10 | 43
CS(=O)(=O)Nc1ccc(C(=O)NC2CCCC2)cc1 | 0.59 | 1 | 1.1 | 0 | -9
CC(C)Cc1cc(C(=O)Nc2ccc3c(c2)OCO3)no1 | -4 | 0.9 | 1 | 11 | 2
O=C1Nc2ccccc2S/C1=C/Nc1cccc(Cl)c1 | -2 | 1 | 1 | 5 | -1
COc1ccc(C(=O)N2CCN(c3c(C)cccc3C)CC2)cc1OC | -1.5 | 0.8 | 0.6 | 21 | 39
CCCNC(=S)N1CCC(c2nc3cc(C)c(C)cc3[nH]2)CC1 | -0.44 | 0.8 | 0.8 | 16 | 23
CCOC(=O)c1c(NC(=O)c2nn(CC)cc2Br)c(C#N)nn1-c1ccccc1 | -1 | 0.5 | 0.4 | 50 | 64*
SMILES | Cav3 T inh | CYP2C9 act | CYP2C19 act | CYP2C9 inh | CYP2C19 inhib
COc1ccc(C(=O)Nn2c(SCC(=O)c3ccccc3)nc3ccccc3c2=O)cc1 | · | 0.6 | 1 | 37 | -3
COc1cccc(C(=O)Nc2cccnc2)c1 | · | 0.9 | 0.7 | 14 | 26
CCOC(=O)CN1CC23C=CC(O2)C(C(=O)Nc2ccc(C(C)=O)cc2)C3C1=O (stereo unspecified) | 0.044 | 0.9 | 1.1 | 5 | -10
Cc1ccc(C(=O)OCC(=O)Nc2ncc(Cl)cc2Cl)cc1NC(=O)c1ccco1 | 0.38 | 0.3 | 0.1 | 69* | 92*
CC1SCCN1S(=O)(=O)c1ccc2ccccc2c1 (stereo unspecified) | -2.6 | · | · | · | ·
CC1(C)CC(=O)c2cc(OCC(=O)N3CCN(c4ccccc4F)CC3)ccc2O1 | -2 | 0.5 | 0.3 | 49 | 68*
O=C(CSc1ncnc2nc[nH]c12)N1CCN(c2ccc(Cl)cc2)CC1 | 1.6 | 1 | 0.9 | 3 | 11
CCOC(=O)CSc1nnc2n(Cc3ccccc3)c(=O)c3c4c(sc3n12)CCC4 | 0.66 | 0.6 | 0.8 | 37 | 17
Cc1cc(NC(=O)C2C3C(=O)N(CC4CCCO4)C(C(=O)NCc4ccccc4)C34C=CC2(C)O4)no1 (stereo unspecified) | 0.26 | · | · | · | ·
CCc1nc(SCC(=O)Nc2nc3c(s2)CCCC3)c2ccccc2n1 | -1.6 | 0.8 | 1 | 16 | -3
CCC1=C(OC(=O)N(CC)CC)N2C(=O)OC(=NCC(=O)OC)[C@]2(C)[C@H]2C1=CC[C@H]1C(=O)NC(=O)[C@H]12 | 0.02 | · | · | · | ·
CCCn1c(SCc2nc3sc(C)c(C)c3c(=O)[nH]2)nc2ccccc2c1=O | 0.51 | 0.3 | 0.6 | 66* | 37
O=C(O)C1=C[C@H](c2ccc(Br)cc2)C[C@H](OCCCCO)O1 | 0.034 | · | · | · | ·
O=C(CSc1nc2ccccc2c(=O)n1CCC(=O)N1CCCCC1)NCc1ccccc1 | -0.69 | · | · | · | ·
COc1ccc(CNC(=O)C2CCCN2S(=O)(=O)c2ccc(S(=O)(=O)N(C)C)cc2)cc1 (stereo unspecified) | 0.17 | 0.7 | 0.9 | 30 | 9
COc1ccc(/C=N/NC(=O)Cc2csc(Nc3cccc(C(F)(F)F)c3)n2)cc1C | -3.9* | · | · | · | ·
CC(C)CCN1C(=O)c2ccc(-c3nc4ccccc4c(=O)o3)cc2C1=O | -0.38 | 0.7 | 0.8 | 27 | 15
COc1cccc(/C(O)=C2/C(=O)C(=O)N(CCCN(C)C)C2c2cccc(Cl)c2)c1 (stereo unspecified) | · | 1.2 | 1.3 | -17 | -27
O=C(CCCn1c(SCC(=O)NCC2CCCO2)nc2ccccc2c1=O)NCc1ccccc1 (stereo unspecified) | 0.52 | 0.4 | 0.7 | 56* | 29
Cc1ccccc1NC(=S)C1=C(O)c2sccc2N(C)S1(=O)=O | -0.038 | 0.3 | 1 | 72* | 2
Nc1nonc1-c1noc(CCCN2C(=O)c3ccccc3C2=O)n1 | -0.12 | 0.9 | 0.4 | 12 | 57*
Cc1ccc(CNC(N)=S)cc1 | 1.1 | 1.1 | 0.9 | -6 | 6
O=S(=O)(N1CCCCC1)N1CCN(c2ccc(F)cc2)CC1 | -0.47 | 0.6 | 0.4 | 44 | 58*
O=C(/C=C/c1cccc2ccccc12)NCCC1=CCCCC1 | · | 2.7* | 0.8 | -169 | 18
COc1ccc(Cl)cc1N1C(=O)/C(=C\c2sccc2C)N=C1SCC(=O)NC1CC1 | -6.2* | 0 | 0 | 97* | 97*
